From paper PMC7862700, “An all-to-all approach to the identification of sequence-specific readers for epigenetic DNA modifications on cytosine”

What was measured:
Assay in all cases: DAPPL (digital affinity profiling via proximity ligation, sequencing); 10 mM Tris-HCl pH 7.5, 50 mM NaCl, 1 mM DTT, 4% glycerol, room temperature, 30 min; GST-TFs on glutathione beads, 16-mer random dsDNA library, 0.1% formaldehyde crosslink after washing; high values mean tight binding
Settings in all cases: protein: recombinant; tags: N-terminal GST; dsDNA, one strand shown
FLI1 = target: T1, FLI1 (Homo sapiens, UniProt Q01543 1-452)
T1 sequence: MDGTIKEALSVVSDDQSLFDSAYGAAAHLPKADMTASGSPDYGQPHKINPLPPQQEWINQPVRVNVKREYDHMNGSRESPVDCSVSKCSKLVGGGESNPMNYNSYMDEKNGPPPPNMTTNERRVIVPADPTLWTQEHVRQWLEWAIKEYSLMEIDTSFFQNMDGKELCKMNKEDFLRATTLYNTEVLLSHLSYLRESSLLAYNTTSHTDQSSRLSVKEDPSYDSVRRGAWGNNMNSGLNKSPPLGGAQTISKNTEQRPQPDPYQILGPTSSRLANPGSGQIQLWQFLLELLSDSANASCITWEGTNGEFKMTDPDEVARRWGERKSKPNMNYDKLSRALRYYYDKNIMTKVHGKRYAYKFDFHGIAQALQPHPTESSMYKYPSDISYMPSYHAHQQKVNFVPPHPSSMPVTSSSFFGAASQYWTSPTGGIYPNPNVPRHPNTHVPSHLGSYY
Procedure, shortened: (§1)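 Binding signal is given per hexamer as its read frequency for a factor divided by its frequency in the tag-only sample. GST-fused human transcription factors were expressed in yeast, captured on glutathione beads, barcoded with DNA and pooled with that sample, then incubated with 200 nmole of a 16-mer random double-stranded DNA library in Tris/NaCl/DTT/glycerol buffer for 30 min at room temperature. The pools were then washed, crosslinked, proximity-ligated, amplified by PCR and sequenced on an Illumina NextSeq500.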

ELK1 = target: T2, ELK1 (Homo sapiens, UniProt P19419 1-428)
T2 sequence: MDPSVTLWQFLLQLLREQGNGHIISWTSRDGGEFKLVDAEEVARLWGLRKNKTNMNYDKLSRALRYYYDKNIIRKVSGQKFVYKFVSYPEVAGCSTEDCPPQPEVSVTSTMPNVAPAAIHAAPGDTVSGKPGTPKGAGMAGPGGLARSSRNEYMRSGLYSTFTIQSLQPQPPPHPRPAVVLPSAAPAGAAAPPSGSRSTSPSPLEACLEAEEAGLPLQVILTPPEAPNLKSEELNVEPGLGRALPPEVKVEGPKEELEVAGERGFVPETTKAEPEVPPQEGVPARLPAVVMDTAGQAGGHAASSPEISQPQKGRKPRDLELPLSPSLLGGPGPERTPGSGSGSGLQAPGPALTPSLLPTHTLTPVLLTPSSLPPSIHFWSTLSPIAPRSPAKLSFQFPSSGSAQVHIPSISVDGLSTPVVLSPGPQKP
Procedure, shortened: as §1

GABPA = target: T3, GABPA (Homo sapiens, UniProt Q06546 1-454)
T3 sequence: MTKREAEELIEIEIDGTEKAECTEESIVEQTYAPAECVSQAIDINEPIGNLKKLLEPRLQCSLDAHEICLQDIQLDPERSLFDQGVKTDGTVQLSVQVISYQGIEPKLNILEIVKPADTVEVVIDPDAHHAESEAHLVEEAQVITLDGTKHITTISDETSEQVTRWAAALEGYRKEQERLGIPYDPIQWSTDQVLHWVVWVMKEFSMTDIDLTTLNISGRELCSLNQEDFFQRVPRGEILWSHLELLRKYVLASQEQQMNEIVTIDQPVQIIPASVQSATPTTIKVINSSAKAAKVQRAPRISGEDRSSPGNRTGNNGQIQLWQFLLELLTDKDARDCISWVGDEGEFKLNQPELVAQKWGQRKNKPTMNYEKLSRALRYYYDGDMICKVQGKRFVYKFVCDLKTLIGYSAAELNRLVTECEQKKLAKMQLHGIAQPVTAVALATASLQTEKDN
Procedure, shortened: as §1

ERG = target: T4, ERG (Homo sapiens, UniProt P11308 1-479)
T4 sequence: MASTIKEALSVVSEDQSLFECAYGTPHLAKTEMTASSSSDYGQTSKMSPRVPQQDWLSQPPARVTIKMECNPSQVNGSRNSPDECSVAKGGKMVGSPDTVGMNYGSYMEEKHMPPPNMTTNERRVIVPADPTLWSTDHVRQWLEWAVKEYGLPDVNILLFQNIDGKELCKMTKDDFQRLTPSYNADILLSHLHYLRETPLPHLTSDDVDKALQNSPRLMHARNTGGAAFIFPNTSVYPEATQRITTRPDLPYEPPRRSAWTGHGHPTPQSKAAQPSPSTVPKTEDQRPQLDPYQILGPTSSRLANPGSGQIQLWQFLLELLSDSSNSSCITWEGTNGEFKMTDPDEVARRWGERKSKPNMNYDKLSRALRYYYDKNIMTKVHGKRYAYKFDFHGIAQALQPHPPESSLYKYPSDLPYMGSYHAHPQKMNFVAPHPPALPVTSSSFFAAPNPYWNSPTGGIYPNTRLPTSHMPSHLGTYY
Procedure, shortened: as §1

ELF1 = ELF1 (Homo sapiens, UniProt P32519 1-619)
Procedure, shortened: as §1

EHF = target: T5, EHF (Homo sapiens, UniProt Q9NZC4 1-300)
T5 sequence: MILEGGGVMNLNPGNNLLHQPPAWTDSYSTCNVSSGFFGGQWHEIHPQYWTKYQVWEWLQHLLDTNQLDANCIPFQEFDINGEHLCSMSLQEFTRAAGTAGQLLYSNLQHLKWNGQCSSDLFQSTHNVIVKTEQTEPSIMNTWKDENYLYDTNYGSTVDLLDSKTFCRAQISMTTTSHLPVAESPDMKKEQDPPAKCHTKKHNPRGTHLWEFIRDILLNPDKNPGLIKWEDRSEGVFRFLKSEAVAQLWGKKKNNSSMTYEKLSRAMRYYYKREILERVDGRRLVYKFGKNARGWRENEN
Procedure, shortened: as §1

SPI1 = SPI1 (Homo sapiens, UniProt P17947 1-270)
Procedure, shortened: as §1

SPIB = SPIB (Homo sapiens, UniProt Q01892 1-262)
Procedure, shortened: as §1

ELK3 = target: T6, ELK3 (Homo sapiens, UniProt P41970 1-407)
T6 sequence: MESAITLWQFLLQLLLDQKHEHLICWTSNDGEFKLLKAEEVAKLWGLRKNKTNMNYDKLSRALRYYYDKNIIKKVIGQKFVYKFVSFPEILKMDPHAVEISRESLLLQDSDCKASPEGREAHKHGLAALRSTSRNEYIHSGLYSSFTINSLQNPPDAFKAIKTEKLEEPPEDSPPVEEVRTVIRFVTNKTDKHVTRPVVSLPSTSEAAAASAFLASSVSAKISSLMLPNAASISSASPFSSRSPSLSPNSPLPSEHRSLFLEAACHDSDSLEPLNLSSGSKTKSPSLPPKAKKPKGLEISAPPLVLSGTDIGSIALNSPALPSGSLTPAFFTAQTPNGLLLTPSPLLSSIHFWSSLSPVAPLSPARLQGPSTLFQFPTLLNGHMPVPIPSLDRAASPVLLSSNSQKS
Procedure, shortened: as §1

Sequence of SPIB (Q01892 whole entry): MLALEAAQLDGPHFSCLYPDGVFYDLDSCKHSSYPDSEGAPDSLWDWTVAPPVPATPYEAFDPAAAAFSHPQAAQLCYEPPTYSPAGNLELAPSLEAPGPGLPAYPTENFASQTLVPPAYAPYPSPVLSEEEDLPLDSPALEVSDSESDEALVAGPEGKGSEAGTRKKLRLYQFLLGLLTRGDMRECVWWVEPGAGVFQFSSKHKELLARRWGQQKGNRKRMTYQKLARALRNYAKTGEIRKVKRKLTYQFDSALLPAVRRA
Sequence of ELF1 (P32519 whole entry): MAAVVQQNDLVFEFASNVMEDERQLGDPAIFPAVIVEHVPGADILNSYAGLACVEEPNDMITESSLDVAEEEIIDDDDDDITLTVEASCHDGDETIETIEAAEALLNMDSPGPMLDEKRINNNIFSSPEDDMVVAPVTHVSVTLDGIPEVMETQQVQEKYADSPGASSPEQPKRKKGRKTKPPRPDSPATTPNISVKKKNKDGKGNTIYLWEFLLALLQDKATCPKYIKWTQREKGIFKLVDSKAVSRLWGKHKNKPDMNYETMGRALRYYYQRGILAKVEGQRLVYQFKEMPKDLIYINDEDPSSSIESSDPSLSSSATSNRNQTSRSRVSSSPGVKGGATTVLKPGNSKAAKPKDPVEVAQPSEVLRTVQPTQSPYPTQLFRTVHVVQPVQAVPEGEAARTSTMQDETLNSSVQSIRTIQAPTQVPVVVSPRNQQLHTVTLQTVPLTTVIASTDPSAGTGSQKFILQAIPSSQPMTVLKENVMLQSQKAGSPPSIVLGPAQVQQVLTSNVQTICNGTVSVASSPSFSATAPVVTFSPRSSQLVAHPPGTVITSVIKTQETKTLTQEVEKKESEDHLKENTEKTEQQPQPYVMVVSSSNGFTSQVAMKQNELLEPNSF

Row | Sequence | binding signal (FLI1) | binding signal (ELK1) | binding signal (GABPA) | binding signal (ERG) | binding signal (ELF1) | binding signal (EHF) | binding signal (SPI1) | binding signal (SPIB) | binding signal (ELK3)
1 | CACGCC | 1.12 fold enrichment (6-mer frequency, TF over GST control) | 1.25 fold enrichment (6-mer frequency, TF over GST control) | 1.27 fold enrichment (6-mer frequency, TF over GST control) | 1.29 fold enrichment (6-mer frequency, TF over GST control) | 1.26 fold enrichment (6-mer frequency, TF over GST control) | 1.18 fold enrichment (6-mer frequency, TF over GST control) | 1.2 fold enrichment (6-mer frequency, TF over GST control) | 1.15 fold enrichment (6-mer frequency, TF over GST control) | 1.22 fold enrichment (6-mer frequency, TF over GST control)
2 | TTGCGG | 1.37 fold enrichment (6-mer frequency, TF over GST control) | 1.14 fold enrichment (6-mer frequency, TF over GST control) | 1.21 fold enrichment (6-mer frequency, TF over GST control) | 1.28 fold enrichment (6-mer frequency, TF over GST control) | 1.38 fold enrichment (6-mer frequency, TF over GST control) | 1.3 fold enrichment (6-mer frequency, TF over GST control) | 1.61 fold enrichment (6-mer frequency, TF over GST control) | 1.2 fold enrichment (6-mer frequency, TF over GST control) | 1.26 fold enrichment (6-mer frequency, TF over GST control)
3 | TTGAAC | 1.13 fold enrichment (6-mer frequency, TF over GST control) | 1.1 fold enrichment (6-mer frequency, TF over GST control) | 1.08 fold enrichment (6-mer frequency, TF over GST control) | 1.01 fold enrichment (6-mer frequency, TF over GST control) | 1.15 fold enrichment (6-mer frequency, TF over GST control) | 1.11 fold enrichment (6-mer frequency, TF over GST control) | 1.04 fold enrichment (6-mer frequency, TF over GST control) | 1.12 fold enrichment (6-mer frequency, TF over GST control) | 1.12 fold enrichment (6-mer frequency, TF over GST control)
4 | CACACT | 1.18 fold enrichment (6-mer frequency, TF over GST control) | 1.11 fold enrichment (6-mer frequency, TF over GST control) | 1.17 fold enrichment (6-mer frequency, TF over GST control) | 1.18 fold enrichment (6-mer frequency, TF over GST control) | 1.21 fold enrichment (6-mer frequency, TF over GST control) | 1.2 fold enrichment (6-mer frequency, TF over GST control) | 1.16 fold enrichment (6-mer frequency, TF over GST control) | 1.14 fold enrichment (6-mer frequency, TF over GST control) | 1.24 fold enrichment (6-mer frequency, TF over GST control)
5 | CTGTCA | 1.21 fold enrichment (6-mer frequency, TF over GST control) | 1.11 fold enrichment (6-mer frequency, TF over GST control) | 1.2 fold enrichment (6-mer frequency, TF over GST control) | 1.14 fold enrichment (6-mer frequency, TF over GST control) | 1.19 fold enrichment (6-mer frequency, TF over GST control) | 1.12 fold enrichment (6-mer frequency, TF over GST control) | 1.1 fold enrichment (6-mer frequency, TF over GST control) | 1.15 fold enrichment (6-mer frequency, TF over GST control) | 1.08 fold enrichment (6-mer frequency, TF over GST control)
6 | TGTATT | 1.38 fold enrichment (6-mer frequency, TF over GST control) | 1.31 fold enrichment (6-mer frequency, TF over GST control) | 1.33 fold enrichment (6-mer frequency, TF over GST control) | 1.32 fold enrichment (6-mer frequency, TF over GST control) | 1.37 fold enrichment (6-mer frequency, TF over GST control) | 1.34 fold enrichment (6-mer frequency, TF over GST control) | 1.28 fold enrichment (6-mer frequency, TF over GST control) | 1.28 fold enrichment (6-mer frequency, TF over GST control) | 1.43 fold enrichment (6-mer frequency, TF over GST control)
7 | CACTAC | 1.38 fold enrichment (6-mer frequency, TF over GST control) | 1.37 fold enrichment (6-mer frequency, TF over GST control) | 1.36 fold enrichment (6-mer frequency, TF over GST control) | 1.31 fold enrichment (6-mer frequency, TF over GST control) | 1.33 fold enrichment (6-mer frequency, TF over GST control) | 1.28 fold enrichment (6-mer frequency, TF over GST control) | 1.17 fold enrichment (6-mer frequency, TF over GST control) | 1.36 fold enrichment (6-mer frequency, TF over GST control) | 1.27 fold enrichment (6-mer frequency, TF over GST control)
8 | GGATGC | 1.11 fold enrichment (6-mer frequency, TF over GST control) | 1.06 fold enrichment (6-mer frequency, TF over GST control) | 1.1 fold enrichment (6-mer frequency, TF over GST control) | 1.16 fold enrichment (6-mer frequency, TF over GST control) | 1 fold enrichment (6-mer frequency, TF over GST control) | 1.24 fold enrichment (6-mer frequency, TF over GST control) | 1.11 fold enrichment (6-mer frequency, TF over GST control) | 1.28 fold enrichment (6-mer frequency, TF over GST control) | 1.23 fold enrichment (6-mer frequency, TF over GST control)
